Here are results for 40 sequences from the supplement of paper PMC6555819.

The test system of this assay is PPARa:RXRa (NR concentration 270 nM, RXRa partner concentration 90 nM). The assay is described as follows: PBM binding z-score (relative to random genomic background probes); higher = stronger binding; sequences stand for … in GC…GCGATTGACAGCGTAGAATGAAGG
The procedure, abridged: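 Binding z-scores take random background probes as their reference. They come from custom Agilent 4×180K protein-binding microarrays incubated 1 h with ligand-free nuclear receptor dimers, with antibodies against each partner (one per run) detecting binding. Scanned fluorescence was regression-normalized.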
AAATGTAGGTTATCGGGTCATTCAGTTTGCGCAT showed a PBM binding z-score of 5.21. With TCTTGTAGATCAACAGGAGGTAAAGAAAGATCGA, the PBM binding z-score turned out to be 0.461. On to CCTTACGGGTCACGAGGTTATGGCACGACGAGCG, for which the PBM binding z-score turned out to be 5.94.

CCTCGGAGGACAGAAGATCAGAGCTGTCCGCTTT had a PBM binding z-score of -0.456.

The sequence TTACCAAGGCGAGCTGAGGTCGTTGATCCAACTC gave a PBM binding z-score of 0.95. In turn, TCTAGTAGATCAGCAGGTTAAGAAAGCTGGCCAA showed a PBM binding z-score of 0.734. As for GCGACTGGGGCATCAGCAGGTTACGATAACTTAA, the figure is 1.38; as for CGAACTAGGTCATCCAGGACAGTAAATACATTGA, 4.68; as for ACTATTAGTTGAGACGAAGGCAACCGATAGGTTG, -0.644. TCGAGTTGGTTAGTCGGGGCATTCAGCCAACATA had a PBM binding z-score of 0.218. Consider TAGCCTAGGTCATTCAGGGGCCTGTATAGAAAGC, for which the PBM binding z-score turned out to be 3.5.

As for TAGCCAAGGTCATGGGCCAGTATACCACGCGAAC, the PBM binding z-score turned out to be 6.11. For TCTAGTTGGGCACGGAGGTCACACACGACGGGTA the value was 3.52; for ATCTCTAGGTAAAGTACAGTGAAAGATCGATAGA, 0.0903; for GTACCAAGATGAATAGGTCGTTGATGAGTAGGCG, 0.287. In the case of CGAACTAGGTCCGAACAGGACAGTGAAGGATGAT, the PBM binding z-score was -1.03. CTCGAAAGGTCGTTCTCAGGTGAGTATACCAAAC had a PBM binding z-score of 4.56. On to CAAACTAAGTCAAGGTCAAAGTCGGTTTGTGCCA, for which the PBM binding z-score is 4.7. The sequence GTTGCTAGGTCAGGTTGGTCAGCTAACGGGTACG registered a PBM binding z-score of 1.68.

CCAACGAGGGCATGAGTTGATAGCAAATGCCGAT displayed a PBM binding z-score of 0.994. For TCTTGTAGATCGGCAGGTTAAGAAAGCTGGCCAA, the PBM binding z-score came to 0.736. For the sequence TCGAGTAGGTTAGGGGCATTCAAAATGGCGTCGA, the PBM binding z-score was determined as 1.38.

In turn, TAGCCTAGGTCATTCAGGGGCCAGTCTAGAAAGC returned a PBM binding z-score of 3.29. The sequence TCTCCTAGGTCAGTTGGTCAGCTAACGAGCTGCC showed a PBM binding z-score of 1.89. For ATCGAAAGGTCGTGAGGTGAGTGTACAGAAAGGC, the PBM binding z-score came to 4.99. CGTCAAAGTTCAAGGTAACGGAACAGAAAGCAGC returned a PBM binding z-score of 4.63.

In turn, ACTATTAGTTGAGACGAGGGCAAACGATAGGTTG came in with a PBM binding z-score of 0.382. As to TCGAGTAGGTTAGGGGCTTTCAGAATGGCGTCGA, the PBM binding z-score amounted to 0.524.

For the sequence CGAGCTAGGTCAAGGACAGTGAATCTCCGCACGC, the PBM binding z-score amounted to 3.06. ATCTCTAGGTAAGAAGTTCAGTGAAAGAGAGGAC gave a PBM binding z-score of 0.924. As for TTACCAAGGGGAGCTGAGGTCGTTGATCCAACTC, the figure is 0.818. Take ACAGACAGTTGAGTGAAGGTAACTCAGCTGGACG: the PBM binding z-score is -0.127. TCTCGGAGGACACGTAAGGTCAGAGCTCGACATC: the PBM binding z-score is 2.29.

ATCTCTAGGTAACAAGTTAAGTGAAAGAGAGGAC came in with a PBM binding z-score of 1.55. For the sequence CTCGAAAAGTCGTGCTCAGGTGAGTATACCAAAC, the PBM binding z-score came out at 0.252. In the case of TGAATGAGGTTATAAGCTCAGGGAACGTTGCAAA, the PBM binding z-score came out at 2.67. AGAATGAGGTTATAAAGATCAGGGAATTGCGGTC returned a PBM binding z-score of 2.65. For CAAACTAGGTCACCGGAAGGTCAACGTCCGCATG, the PBM binding z-score came out at 6.13. The sequence ATAGGTAGGTTAGCTGGGGTCATTCAGACTAGGC gave a PBM binding z-score of 4.82.

For TCTATTAGTTGACTAGGGCAACCGAAACAGCGGA, the PBM binding z-score amounted to 1.45.
